Source: PubChem BioAssay
Calls of active or inactive are those of the source.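 Rule for the calls, unless noted: active = inhibition at or above 50% at 10 µM; inactive = inhibition below 50%.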

Legend:
[1] = inhibitors of TNFa-induced NFkB p65 translocation, primary screen, imaging, HUVEC, MLSMR starter and 10KST1 sets (AID 438;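 active = inhibition above 20% together with a positive visual image hit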;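 note: compound added about 3h40 before a 20 min TNFalpha stimulation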;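 for inhibition: signal is the nuclear over cytoplasmic p65 intensity ratio per well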); details: HUVEC TNFa-induced p65 nuclear translocation; cell count: measured here: nuclei count (cytotoxicity indicator), at 2.08 µM; inhibition: at 2 µM, stronger effect = higher value, 0% TNFa-plus-vehicle, 100% no-TNFa wells
[2] = reduction of polyQ htt aggregates in cells – imaging, exon1htt(103Q)mCFP cells, high-content imaging, primary screen (AID 483;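 active = visual image review flags a hit and inhibition of aggregation exceeds 20%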;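 note: compound exposure lasted 3 days before fixation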;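 for nuclei count: percent of the per-plate median nuclei count of sample wells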); details: exon1htt(103Q)mCFP cell line, aggregate imaging, at 2 µM; inhibition of aggregation: stronger effect = higher value; nuclei count: measured here: cell count, toxicity
[3] = endothelial E-selectin expression blockers – imaging, HUVEC, immunofluorescence, MLSMR starter and 10KST1 sets, primary screen (AID 487;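 active = visually confirmed hit in the image check and inhibition above 20%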;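 for inhibition: signal is fraction of cell area covered by stained E-selectin grains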;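 for nuclei count: 100% = median nuclei count of all wells on the same plate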); details: HUVEC TNFalpha-induced E-selectin immunofluorescence imaging, at 2 µM; inhibition: stronger effect = higher value; nuclei count: measured here: cell number, toxicity
[4] = target: Voltage-gated potassium channel subunit beta-2 (Rattus norvegicus) (UniProt P62483); experiment: inhibitors of rat Kvbeta2 reductase activity – biochemical, NADPH fluorescence, primary screen (AID 622;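 active = fluorescence slope higher than the sample average by over 3 SD, cut at about -0.22 in these data, passing the limit was not always enough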;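 note: slope of raw intensity against log time taken from 70 to 1610 s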); details: recombinant KvBeta, 4-cyanobenzaldehyde reduction, at 10 µM, stronger effect = higher value
[5] = target: Voltage-gated potassium channel subunit beta-2 (Rattus norvegicus) (UniProt P62483); experiment: enhancers of rat Kvbeta2 NADPH turnover – biochemical, NADPH fluorescence, primary screen (AID 623;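 active = NADPH fluorescence slope more negative than the mean of all samples by about 3 SD, 99.7% confidence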;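 note: fluorescence intensity change per second fitted from 20 to 320 s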); details: Recombinant KvBeta, NADPH fluorescence decrease slope, 10 min; at 10 µM; stronger effect = lower value
[6] = target: Alpha-2C adrenergic receptor (Homo sapiens) (UniProt P18825); experiment: compounds altering alpha2C-coupled GIRK flux – cell-based, HEK293 alpha2C/GIRK1/2, thallium flux, primary screen (AID 624;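 active = fluorescence slope after compound addition differing from the mean of all screened samples at 99.7% confidence, in either direction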;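 note: slope of fluorescence ratio to pre-addition baseline per second over 15 to 24 s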); details: thallium flux BTC fluorescence, at 10 µM, actives lie on both sides
[7] = blockers of RIG-like receptor reporter activation – cell-based, Sendai virus stimulus, luciferase, 10K MLSCN set, TLR/RLR signaling modifier project, primary screen (AID 602276); details: HEK293 RL24 IRF3 luciferase reporter, at 10 µM, stronger effect = higher value;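 note: firefly luciferase from ISG56 promoter only with Renilla not read in this screen; 0% = Sendai virus plus DMSO and 100% = medium plus DMSO without virus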
[8] = TLR3 IRF3 reporter activation blockers – cell-based, poly I:C stimulus, luciferase, 10K MLSCN set, primary screen (AID 602277;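 active = inhibition of the reporter signal at or above 50%; inactive = inhibition below 50%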); details: HEK293-TLR3 RL24 IRF3 luciferase reporter, at 10 µM, stronger effect = higher value

Alpha-2C adrenergic receptor (Homo sapiens), sequence (P18825 whole entry, looked up): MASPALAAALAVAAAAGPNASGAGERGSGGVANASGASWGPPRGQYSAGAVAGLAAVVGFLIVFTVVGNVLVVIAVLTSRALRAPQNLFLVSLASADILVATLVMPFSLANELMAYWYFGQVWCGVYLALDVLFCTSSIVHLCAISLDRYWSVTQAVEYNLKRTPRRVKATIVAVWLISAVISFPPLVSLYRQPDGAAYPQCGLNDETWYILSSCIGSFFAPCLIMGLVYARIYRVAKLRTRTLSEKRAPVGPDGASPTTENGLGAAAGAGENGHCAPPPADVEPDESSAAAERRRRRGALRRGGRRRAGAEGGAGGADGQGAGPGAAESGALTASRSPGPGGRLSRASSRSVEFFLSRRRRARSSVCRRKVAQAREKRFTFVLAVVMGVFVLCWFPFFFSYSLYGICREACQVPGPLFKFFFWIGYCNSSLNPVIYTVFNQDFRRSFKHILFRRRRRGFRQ
Voltage-gated potassium channel subunit beta-2 (Rattus norvegicus), sequence (P62483 whole entry, looked up): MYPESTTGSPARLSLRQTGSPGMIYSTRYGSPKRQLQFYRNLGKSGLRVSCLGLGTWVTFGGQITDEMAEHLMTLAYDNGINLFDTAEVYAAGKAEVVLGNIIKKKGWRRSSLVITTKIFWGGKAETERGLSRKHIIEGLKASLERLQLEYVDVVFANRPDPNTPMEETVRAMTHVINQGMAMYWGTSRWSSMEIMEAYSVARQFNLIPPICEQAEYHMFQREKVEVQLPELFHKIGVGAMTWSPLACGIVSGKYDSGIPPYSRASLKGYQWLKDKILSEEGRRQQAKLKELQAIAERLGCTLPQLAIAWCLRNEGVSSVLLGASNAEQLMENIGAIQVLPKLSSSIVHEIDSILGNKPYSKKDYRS

Compound | cell count [1] | inhibition [1] | inhibition of aggregation [2] | nuclei count [2] | inhibition [3] | nuclei count [3] | fluorescence slope [4] | NADPH fluorescence slope [5] | slope [6] | inhibition [7] | inhibition [8]
c1ccc2c(c1)nc(NCCN1CCOCC1)c1nncn12 | 508 | 3.2% (inactive) | 25.2% (inactive) | 85.4% | -51.1% (inactive) | 99.2% | -0.587 (inactive) | -4e-05 (inactive) | 0.00643 (inactive) | 12.4% (inactive) | 37.9% (inactive)
CCN(CCO)C(=O)CC(c1ccccc1)c1cc(Br)ccc1O (centres undefined) | 357 | 15% (inactive) | -0.8% (inactive) | 102% | -31.9% (inactive) | 102% | -0.331 (inactive) | -6.1e-05 (inactive) | 0.00761 (inactive) | 13.1% (inactive) | 20.3% (inactive)
CCCCc1noc2c1/C(=N\O)CC(c1ccccc1)C2 (centres undefined) | 365 | 2% (inactive) | 11.5% (inactive) | 106% | -65.5% (inactive) | 94.1% | -0.446 (inactive) | -5.9e-05 (inactive) | 0.0073 (inactive) | -46.5% (inactive) | -152% (inactive)
C/C(Nc1cccc(F)c1)=C(/C#N)C(N)=O | 640 | 3.4% (inactive) | 1.6% (inactive) | 104% | 48.6% (inactive) | 106% | -0.361 (inactive) | -3.8e-05 (inactive) | 0.00545 (inactive) | -10.6% (inactive) | -10.3% (inactive)
Fc1cccc2sc(N3CCOCC3)nc12 | 255 | -8.3% (inactive) | 16.8% (inactive) | 68.5% | 6.6% (inactive) | 51.7% | -0.387 (inactive) | -3.9e-05 (inactive) | 0.00353 (inactive) | -10.5% (inactive) | -45.8% (inactive)
CCCCOC(=O)Cn1c(=O)oc2ccc(C)cc21 | 741 | -5.8% (inactive) | 3.3% (inactive) | 38% | -96.5% (inactive) | 109% | -0.589 (inactive) | -4.7e-05 (inactive) | 0.00659 (inactive) | -5.21% (inactive) | 7.21% (inactive)
C=CCn1c(N)c(C(=O)NCCC2=CCCCC2)sc1=S | 450 | 6.6% (inactive) | -12.8% (inactive) | 104% | 4% (inactive) | 116% | -0.626 (inactive) | -1.2e-05 (inactive) | 0.00668 (inactive) | 0.338% (inactive) | -64.6% (inactive)
CCN(c1c(C)n(C)n(-c2ccccc2)c1=O)S(C)(=O)=O | 614 | 11.6% (inactive) | 3.3% (inactive) | 104% | -98.2% (inactive) | 145% | -0.58 (inactive) | -3.6e-05 (inactive) | 0.00621 (inactive) | 23.1% (inactive) | 24.6% (inactive)
COc1ccc(N2CCN(Cc3nc4c(c(=O)[nH]c(=O)n4C)n3CC(C)=O)CC2)cc1 | 682 | 0.5% (inactive) | -29.1% (inactive) | 126% | -37.3% (inactive) | 119% | -0.578 (inactive) | -2.9e-05 (inactive) | 0.00484 (inactive) | 4.33% (inactive) | 29.5% (inactive)
Cc1nc(N)c(C#N)c(-c2cccnc2)c1C | 494 | -14.5% (inactive) | 30.9% (inactive) | 85% | -16.2% (inactive) | 88.9% | -0.411 (inactive) | 1.8e-05 (inactive) | 0.00561 (inactive) | 4.72% (inactive) | -5.6% (inactive)
CCOC(=O)CSc1nnc([C@H](C)NC(=O)OC(C)(C)C)o1 | 552 | 12% (inactive) | -32.6% (inactive) | 83.6% | -35% (inactive) | 118% | -0.471 (inactive) | -3.4e-05 (inactive) | 0.00421 (inactive) | 3.34% (inactive) | 14.1% (inactive)
Cc1cc(C(=O)Nc2nc3c(s2)CCCC3)cs1 | 347 | 7.6% (inactive) | -12.3% (inactive) | 111% | -6.3% (inactive) | 107% | -0.532 (inactive) | 1.1e-05 (inactive) | 0.00523 (inactive) | -47% (inactive) | -131% (inactive)
O=S(=O)(c1ccc(F)c(Cl)c1)N1CCCC1 | 331 | 2.2% (inactive) | 8.7% (inactive) | 98.5% | 31.8% (inactive) | 99.6% | -0.486 (inactive) | -1e-05 (inactive) | 0.00653 (inactive) | 2.45% (inactive) | 30.3% (inactive)
CC1=C(C(=O)NC2CCCC(C)C2C)C2(CCCCC2)OC1=O (centres undefined) | 515 | 3.3% (inactive) | 18.1% (inactive) | 64.9% | -37.4% (inactive) | 114% | -0.598 (inactive) | -6.8e-07 (inactive) | 0.00687 (inactive) | -0.153% (inactive) | 17.7% (inactive)
